Screens: PubChem, National Center for Advancing Translational Sciences (NCATS)
In the library only some 10% were active in any assay of this set; here they are far more common.
MCF10A rerep: induces DNA re-replication in MCF 10a normal breast cells; MCF 10A DNA re-replication, Hoechst nuclear intensity, 48 h; Potency, µM (doses to about 46.1 µM), inactives show at the top dose activity, positive = re-replication, most hits filed as activators; 2.9% of 350,000 active; further: % of control where 0% means no effect; nearly all actives have a fitted effect of over 50% in size
RORg inh: ROR gamma (mouse) transcription inhibition; P51450; Drosophila S2 Gal4-RORgamma UAS-luciferase reporter, 20 h; Potency, µM (titrated, usually from 53.6 µM), for the others: at the highest dose activity change, negative = inhibition, actives largely listed as inhibitors; 5.4% of 310,000 active; AID 2551; further: on the % scale 0 is the no-effect control and ±100 the full control effect; nearly all actives have a fitted effect of over 60% in size
Target sequence (P51450 whole entry, looked up, the tested form may be a part): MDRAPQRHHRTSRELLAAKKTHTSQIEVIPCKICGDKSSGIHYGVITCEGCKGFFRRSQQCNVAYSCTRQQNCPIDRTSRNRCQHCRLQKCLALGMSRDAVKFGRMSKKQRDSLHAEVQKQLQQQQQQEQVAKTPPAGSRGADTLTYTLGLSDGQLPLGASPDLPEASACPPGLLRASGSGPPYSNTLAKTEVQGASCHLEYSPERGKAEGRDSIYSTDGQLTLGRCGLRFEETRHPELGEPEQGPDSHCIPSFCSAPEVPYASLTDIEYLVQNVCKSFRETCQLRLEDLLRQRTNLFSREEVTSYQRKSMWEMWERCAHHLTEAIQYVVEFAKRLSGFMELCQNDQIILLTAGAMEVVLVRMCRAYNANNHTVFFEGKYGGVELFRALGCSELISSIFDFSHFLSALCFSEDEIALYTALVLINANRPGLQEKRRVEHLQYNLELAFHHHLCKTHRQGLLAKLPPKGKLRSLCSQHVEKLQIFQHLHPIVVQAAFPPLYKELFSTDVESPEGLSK
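Luminescence from a UAS-regulated Photinus luciferase reporter in stably transfected Drosophila Schneider cells is measured; decreased signal marks ROR gamma inhibition. Fusion expression is induced by 700 uM copper sulfate for 20 hr.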
ELG1 DNA repair: inhibitors of ELG1-dependent DNA repair in HEK293T cells. HEK293T ELG1-luciferase reporter, luminescence, 16 h; DNA damage induced by 5-fluorouridine. Potency, µM (series often up to 46.1 µM), for the others: top-dose activity change, negative = inhibition, most hits filed as inhibitors. 2.3% of 330,000 active. AID 504467; further: on the % scale 0 is the no-effect control and ±100 the full control effect; nearly all actives have a fitted effect of over 55% in size
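In this reporter screen, reduction of luminescence relative to DMSO vehicle indicated activity. Compounds and 5-fluorouridine were added together to 2,000 cells per well, incubated for 16 hr at 37 °C, then developed with ONE-Glo.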
Gal4-VP16 FLuc: Gal4-VP16 reporter inhibition counter-screen; 3.5% of 310,000 active; Potency, µM (series often up to 53.6 µM), inactives show top-dose activity, negative = inhibition, hits mostly inhibitors; Drosophila S2 Gal4-VP16 UAS-luciferase, luminescence, 20 h;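 further: Gal4-VP16 expression switched on by copper sulfate through the metallothionein promoter; on the % scale 0 is the no-effect control and ±100 the full control effect; nearly all actives have a fitted effect of over 50% in size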
SW480 rerep: DNA re-replication induction in SW480 cells | SW480 DNA re-replication, Hoechst DNA content imaging, 48 h | Potency, µM (titrated, usually from 46.1 µM), inactives show top-dose re-replication activation, actives largely listed as activators | 1.8% of 340,000 active; further: % of control where 0% means no effect; nearly all actives have a fitted effect of over 55% in size
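Readout is total intensity of Hoechst-stained nuclei, excited at 405 nm and collected at 500-530 nm. Compound treatment lasted 48 hr at 37 C in 5% CO2 before staining.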
The depositor's hits bear a star; ? = inconclusive; nt = no result shown; [ ] = another dose, or the depositor's remark. The call rests on the fitted dose curve; in most records, active means well fitted curve in the direction sought with a large enough effect; inconclusive means small, poorly fitted or top-dose-only effect, or another doubt; inactive means no such curve, though single readings can be large; an effect the other way counts as inactive or inconclusive. Potency means the concentration at half of the fitted maximal effect.

SMILES	MCF10A rerep	RORg inh	ELG1 DNA repair	Gal4-VP16 FLuc	SW480 rerep
Cn1cc(C2CC(c3ccccc3)=NN2C(=O)c2ccccc2)c2ccccc21 (stereo unspecified)	5.8µM*	26.8%	?	-8.5%	?
COc1ccc(NC(=O)c2c(C)nn(Cc3ccccc3)c2Cl)cc1S(=O)(=O)N1CCOCC1	2.06µM*	?	?	3.9%	13.7%
CCCCCC(=O)Nc1nc(C)c(-c2csc(Nc3cc(Cl)ccc3OC)n2)s1	-11.8%	-7.6%	-6.5%	-0.9%	?
COc1cc(-c2cc(C(=O)N(C)Cc3ccccc3)c3ccccc3n2)cc(OC)c1OC	12.1%	-13.6%	?	1.4%	-15.2%
Cc1ccc(S(=O)(=O)NC(CC(C)C)C(=O)N2CC(C)OC(C)C2)cc1 (stereo unspecified)	-2.7%	-2.6%	-6.3%	4.2%	-3.3%
Cc1cc(C)c(S(=O)(=O)/N=C2/C=C(Sc3ncn[nH]3)C(=O)c3ccccc32)cc1C	2.31µM*	3.98µM*	20.6µM*	3.16µM*	2.59µM*
CCc1cc2c(nc1CC)CCN(CC/C(C)=N/OC[C@@H](O)COCc1ccco1)C2	nt	-9.9%[10 µM]	nt	-9.2%[10 µM]	nt
Cc1cccc(NC(=O)/C(C#N)=C/c2ccc(Cl)cc2)n1	22.6%	16.5%	5.0%	2.5%	1.7%
CCOC(=O)c1[nH]c(C)c(C(=O)Nc2ccc(C)c(Cl)c2)c1C	20.6µM*	38.8%	0.5%	-1.4%	?
O=C(NCc1ccccc1)C(Cc1ccccc1)N1C(=O)C2C3CCC(C3)C2C1=O (stereo unspecified)	4.6%	25.7%	5.9%	3.9%	-1.0%
Cc1sc2nc(CSc3ncn[nH]3)[nH]c(=O)c2c1C	-4.5%	0.4%	-13.9%	0.7%	-2.1%
Cc1ccc(NS(=O)(=O)c2ccc(-c3cnc(C4CC4)o3)cc2)cc1	10.3µM*	?	-7.3%	-12.2%	18.4µM*
CCC(=O)Nc1nonc1-c1nc2ccccc2n1Cc1ccc(Cl)c(Cl)c1	5.17µM*	nt	nt	nt	0.4%
CC(=O)c1ccc(N2CCN(C(=S)Nc3ccc(Oc4ccccc4)cc3)CC2)cc1	?	3.16µM*	5.8µM*	4.47µM*	-4.3%
COc1cc(-c2nc(-c3ccc(NC(=O)c4ccc5c(c4)OCO5)cc3)no2)cc(OC)c1OC	9.2µM*	25.8%	?	?	?
CCc1nc(SCc2ccc(OCC(C)C)cc2)n[nH]1	0.0%	?	?	15.8µM*	12.9%
Cc1cc(O)c(C(C[N+](=O)[O-])c2ccc(Cl)cc2)c(=O)o1 (stereo unspecified)	-6.7%	-3.6%	-0.3%	-11.6%	11.9%
CCn1cc(Cl)c(C(=O)Nc2nc3ccccc3n2CCN2CCCCC2)n1	-0.2%	10µM*	-6.0%	8.91µM*	-1.7%
CCOC(=O)c1ccc(NC(=O)CN(C)S(=O)(=O)c2ccc(Br)s2)cc1	?	?	25.9µM*	-4.6%	-0.6%
S=C(NCCOCCOCCNC(=S)Nc1ccccc1)Nc1ccccc1	0.8%	5.01µM*	?	?	3.0%
Cc1cc(Cc2ccc(N)c(C)c2)ccc1N	?	-21.5%	-2.2%	3.3%	-2.2%
COc1ccccc1OCC(=O)Nc1nonc1NC(=O)COc1ccccc1OC	-4.5%	8.3%	0.6%	-11.7%	-3.4%
CCOc1ccc(NC(=O)c2ccc(NS(=O)(=O)c3cccs3)cc2)cc1	11.9%	?	9.3%	-27.0%	20.6%
Cc1c(N2C(=O)/C(=C3/C(=O)N(C)c4ccccc43)SC2=S)c(=O)n(-c2ccccc2)n1C	-3.0%	7.94µM*	8.1%	8.8%	0.3%
C#CCOCCOCCOCCNc1nc(N2CCN(C(=O)[C@H](CCCCN)n3cc(CCCC)nn3)CC2)nc(N2CCN(C(=O)[C@H](Cc3ccc(O)cc3)n3cc(CCO)nn3)CC2)n1	-0.6%	1.8%	4.6%	-2.8%	-41.0%
SMILES	MCF10A rerep	RORg inh	ELG1 DNA repair	Gal4-VP16 FLuc	SW480 rerep
COc1cccc(NC(=S)N2CCN(Cc3ccccc3)CC2)c1	6.9%	?	0.0%	20µM*	-0.2%
COc1ccc2[nH]cc(CCNC(=O)c3ccco3)c2c1	42.1%	nt	10.1%	nt	-13.9%
N=c1c(C(=O)NCC2CCCO2)cc2c(=O)n3ccccc3nc2n1C1CCCCC1 (stereo unspecified)	14.6µM*	-6.8%	5.9%	-22.4%	?
Fc1ccc2nncc(SCc3ccccc3Cl)c2c1	18.4µM*	nt	nt	nt	18.4%
COC(=O)Nc1nc(-c2ccccc2)c(C(=O)c2ccc(Cl)cc2)s1	1.03µM*	-0.2%	?	7.9%	1.3µM*
CO/N=C(/CNC(=O)c1ccc(F)cc1)c1ccc(Cl)cc1	-4.2%	1.1%	1.6%	4.0%	-5.0%
Cc1cnc(CNc2nc(-c3ccc(N(C)C)cc3)nc3ccccc23)cn1	nt	?	nt	11.2µM*	nt
Cc1ccc(NC(=O)c2ccc([N+](=O)[O-])o2)cc1C	9.2µM*	7.94µM*	?	-21.9%	?
COc1ccccc1N1CCN(C(=S)Nc2cccc(C)c2)CC1	16.4µM*	5.01µM*	11.2%	20µM*	?
CCOC(=O)c1cnc2c(-c3ccccc3)c(-c3ccccc3)nn2c1C	?	1.8%	?	-3.3%	-2.1%
O=C(CCSc1ccccc1)Nc1ncccn1	20.6µM*	8.6%	18.9%	3.1%[0.365 µM]	23.0%
CCN(CC)C(=S)NC(=O)c1cccnc1	-0.8%	2.51µM*	-3.7%	5.62µM*	-15.3%
Cc1cccc(NC(=O)/C(C#N)=C/c2cn(CC(=O)NCc3ccco3)c3ccccc23)c1	8.2µM*	0.8%	23.8%	-8.6%	?
COc1cc(NC(C)=O)c2ncccc2c1[N+](=O)[O-]	1.5%	3.98µM*	-28.1%	?	-3.0%
COc1ccc(C2C(C(C)=O)=C(O)C(=O)N2c2nc3ccccc3s2)cc1OC (stereo unspecified)	2.31µM*	-10.2%	5.3%	4.9%	?
Cc1ccc(-c2nn(-c3ccccc3)cc2C(=O)Nc2ccc(C(=O)O)cc2)cc1	-20.7%	?	?	-10.4%	-4.4%
C#C[C@]1(O)CC[C@H]2[C@@H]3CCC4=CCCC[C@@H]4[C@H]3C(=C)C[C@@]21CC	13.3µM*	-19.4%	nt	-17.1%	3.5%
